# IL-1B inflam inh – qHTS for Inhibitors of Inflammasome Signaling: IL-1-beta AlphaLISA Primary Screen; THP-1 LPS/ATP IL-1B secretion, AlphaLISA, 16 h; stronger effect = lower value; activity change, % at 57.5 µM; 4.7% of 360,000 active; AID 743279, 2014; in the data active = activity change below about -50%; inconclusive = mostly about -30% to -49%
#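 THP-1 cells pretreated 1 hr with compounds (up to 57.5 uM final), then stimulated with LPS (250 ng/mL final) plus ATP (1.25 mM final); secreted IL-1B measured by AlphaLISA after 16 hr, decreased signal indicating inhibition.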
# HT1080 IDH1KD tx – qHTS for induction of synthetic lethality in tumor cells producing 2HG: qHTS for the HT-1080-IDH1KD cell line; 2% of 360,000 active; HT-1080 IDH1 knockdown viability, ATP luminescence, 48 h; Potency, µM (top dose mostly 46.1 µM), without a hit: at the highest dose activity, negative = toxicity, actives largely listed as cytotoxic;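 also: potency is read from the fitted curve at half-maximal effect; 0% = DMSO wells and -100% = cell-free medium wells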
#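 Knockdown cells (IDH1KD HT-1080) received compounds 2 h after plating at 750 cells/well and were kept 48 h at 37 °C in 5% FBS RPMI. A CellTiter-Glo luminescence read gave % activity for curve fitting.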
# TDP1 cell noCPT – qHTS for Inhibitors of human tyrosyl-DNA phosphodiesterase 1 (TDP1): qHTS in cells in absence of CPT. 15% of 420,000 active. Potency, µM (highest dose often 46.2 µM), without a hit: top-dose activity change, negative = growth inhibition, usual class: inhibitors. AID 686978, 2013. DT40 Tdp1-/- hTDP1 cells, no CPT, ATP luminescence, 48 h; also: potency is read from the fitted curve at half-maximal effect; nearly all actives have a fitted effect of over 55% in size
#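 Chicken DT40 Tdp1-/- cells stably complemented with human TDP1 were seeded at 400 cells/well with DMSO in place of 20 nM camptothecin. After compound pinning, cells grew at least 48 hr at 37 °C; viability read by CellTiter-Glo luminescence.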
# TDP1 cell CPT – qHTS for Inhibitors of human tyrosyl-DNA phosphodiesterase 1 (TDP1): qHTS in cells in presence of CPT; chicken DT40 Tdp1-/-;hTDP1 cells + 20 nM CPT, ATP luminescence, 48 h; Potency, µM (highest dose often 46.2 µM), for inactives: at the highest dose activity change, negative = growth inhibition, most hits filed as inhibitors; 12% of 420,000 active; AID 686979, 2013; also: potency is read from the fitted curve at half-maximal effect; nearly all actives have a fitted effect of over 55% in size
#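 Chicken DT40 Tdp1-/- cells stably complemented with human TDP1 were seeded at 400 cells/well in medium containing 20 nM camptothecin, exposed to pin-transferred compounds, and grown at 37 °C for at least 48 hr. Viability was read as ATP luminescence.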
# HT1080NT lethal – qHTS for induction of synthetic lethality in tumor cells producing 2HG: qHTS for the HT-1080-NT fibrosarcoma cell line | HT-1080-NT fibrosarcoma viability, CellTiter-Glo ATP luminescence, 48 h | Potency, µM (titrated, usually from 46.1 µM), for the others: at the highest dose activity, negative = less viability, hits mostly cytotoxic | 1.6% of 360,000 active | AID 686970, 2013;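 also: NT is the 2HG producing partner of a matched IDH1 knockdown line; potency is read from the fitted curve at half-maximal effect; 0% = DMSO-treated cells and -100% = media-only wells without cells; nearly all actives have a fitted effect of over 55% in size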
#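 HT-1080-NT fibrosarcoma cells (2HG-overproducing), 750 cells/well in RPMI with 5% FBS, dosed after 2 h and incubated 48 h at 37C. CellTiter-Glo luminescence normalized to DMSO and no-cell wells; concentration-response curves fitted and classed.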
# ALOX12 inh – Primary qHTS assay for inhibitors of human arachidonate 12S-lipoxygenase (ALOX12): Round 2. purified 12hLO, xylenol orange hydroperoxide absorbance. 1.1% of 580,000 active. Polyunsaturated fatty acid lipoxygenase ALOX12 (Homo sapiens), P18054. Potency, µM (highest dose often 108 µM), for the others: top-dose activity change, negative = inhibition, hits mostly inhibitors; also: potency is read from the fitted curve at half-maximal effect
# Target sequence (P18054 whole entry, looked up): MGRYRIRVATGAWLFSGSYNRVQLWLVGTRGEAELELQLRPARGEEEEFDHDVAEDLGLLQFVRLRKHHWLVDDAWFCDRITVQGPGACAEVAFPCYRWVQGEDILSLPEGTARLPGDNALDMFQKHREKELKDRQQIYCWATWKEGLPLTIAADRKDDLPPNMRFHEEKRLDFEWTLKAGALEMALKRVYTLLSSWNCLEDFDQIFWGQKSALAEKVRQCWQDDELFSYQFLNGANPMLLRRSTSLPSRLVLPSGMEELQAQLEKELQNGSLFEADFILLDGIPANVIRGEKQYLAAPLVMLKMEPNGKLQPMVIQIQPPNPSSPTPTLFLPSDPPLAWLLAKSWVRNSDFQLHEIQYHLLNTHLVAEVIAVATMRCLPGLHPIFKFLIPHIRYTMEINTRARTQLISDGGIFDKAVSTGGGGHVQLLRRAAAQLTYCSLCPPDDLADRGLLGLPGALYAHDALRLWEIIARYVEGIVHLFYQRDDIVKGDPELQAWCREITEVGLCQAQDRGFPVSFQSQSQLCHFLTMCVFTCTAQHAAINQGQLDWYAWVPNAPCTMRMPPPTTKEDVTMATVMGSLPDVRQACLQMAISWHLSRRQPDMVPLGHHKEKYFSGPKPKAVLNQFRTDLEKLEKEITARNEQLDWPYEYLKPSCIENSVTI
#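 Purified human 12hLO (150 nM final) in 25 mM Hepes, 0.01% Triton X-100, pH 7.0 was preincubated 15 min at room temperature with compound. Then 40 uM arachidonic acid was added, 30 min. Hydroperoxide was read by Fe-XO absorbance ratio 573/405 nm.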
# * hit, by the source's call; ? = inconclusive; . = no result given; [ ] = remark or other dose. Many of the other results were omitted from the sample, so hits are more common in it than they were. Unless noted, calls follow the shape of the dose curve; as a rule, active = well fitted curve in the direction sought with a large enough effect; inconclusive = small, poorly fitted or top-dose-only effect, or another doubt; inactive = no such curve, though single readings can be large; an effect the other way counts as inactive or inconclusive. Unless noted, % is scaled to controls: 0 for no effect and ±100 for the full control effect.
SMILES,IL-1B inflam inh,HT1080 IDH1KD tx,TDP1 cell noCPT,TDP1 cell CPT,HT1080NT lethal,ALOX12 inh
COc1ccc(-c2ccc3c(c2)[C@@H]2C[C@H](N(C)C(=O)Nc4ccccc4)[C@H]([C@H](C)O)C(=O)N2CC3)cc1,-8,-7%,?,?,-8%,2%
O=C(NC1CC2CC1C1CCCC21)c1ccccc1C(F)(F)F (stereo not given),.,.,.,.,.,-21%
Cc1ccc(-c2nc3ccccc3nc2-c2ccccc2)cc1,-12,21%,15µM*,?,2%,0%
CC(NC(=O)c1ccc(C(C)(C)C)cc1)C(=O)NCc1ccc(C(=O)O)cc1 (stereo not given),.,.,.,.,.,20%
COc1cc([N+](=O)[O-])cc(/C=N\NC(=O)C2COc3ccccc3O2)c1O (stereo not given),122,18µM*,?,?,?,-13%
Cc1ccc(C(=O)N(CN2CCCC2=O)c2ccc(F)cc2)cc1C,77,0%,26µM*,?,23%,1%
COC[C@@H]1CCCN1c1ccc2c(c1)O[C@@H](COCc1ccccc1)CN([C@H](C)c1ccccc1)S2(=O)=O,-20,-2%,23µM*,?,-18%,-2%
CCOc1ccc(CCN2C(=S)N([C@@H](CC(C)C)CN3CCC[C@@H]3CN3C(=S)NC[C@@H]3Cc3ccccc3)C[C@@H]2Cc2ccc(O)cc2)cc1,-65*,?,13µM*,15µM*,?,?
COCC(C)NC(=O)C1CCN(Cc2ccc(F)cc2)CC1 (stereo not given),.,.,.,.,.,2%
COc1ccc(Cl)cc1NC(=S)NCCc1ccc(F)cc1,4,2%,6%,?,-1%,.
CCN(Cc1ccccc1)S(=O)(=O)c1ccc(C(=O)N(CCCN(C)C)c2nc3cc4c(cc3s2)OCCO4)cc1,-95*,?,?,?,-18%,?
O=C1Cc2ccccc2C(c2ccc(Cl)cc2)N1 (stereo not given),3,-23%,?,?,-8%,1%
FC(F)(F)c1nc(N2CCCC2)ncc1-c1nnnn1-c1ccccc1,-19,-29%,23µM*,16µM*,29%,0%
BrC(=C\c1ccccc1)/C=N/N1CCN(c2ccccn2)CC1,-85*,-27%,2.6µM*,0.33µM*,-3%,1%
COCCNC(=O)C1N(C(C)C)C(=O)C12CCCCC2 (stereo not given),.,.,.,.,.,54%
CCc1noc(CN2CCC(NC(=O)c3cnn(C)c3)CC2)n1,.,.,.,.,.,0%
c1ccc(-[n+]2nc(Nc3cccc4ccccc34)sc2-c2c3ccccc3cc3ccccc23)cc1,-9,8.2µM*,15µM*,?,3.7µM*,.
COC(=O)CN1C(c2ccccc2)=Nc2ccc(Cl)cc2C1c1ccccc1 (stereo not given),-7,-3%,-25%,-35%,5%,-4%
S=c1[nH]nc(COc2ccccc2)n1Cc1ccccc1,26,-5%,?,?,-4%,?
Cc1ccc2c(c1)N1C(=O)OC[C@@H]1CCN(C(=O)C1CCC1)C2,.,.,.,.,.,-4%[176 µM]
Cc1cccc(NC(=S)NC2CCCCCC2)c1C,32,-5%,10µM*,21µM*,-1%,50µM*
COC(=O)[C@]1(C)CCC[C@@]2(C)C3CC[C@@]4(C)C[C@]3(CCC21)CC4=NO (stereo not given in full),18,-6%,21µM*,?,-3%,-13%
CCOC(=O)C1CCCN(S(=O)(=O)c2csc(C(N)=O)c2)C1 (stereo not given),.,.,15µM*,?,.,-1%
CC(=O)N1C[C@H]2CON(C)[C@H]2C[C@H]1c1cccc(-c2cc(Cl)cc(Cl)c2)c1,-23,-7%,23µM*,?,-12%,-6%
CC(=O)Oc1c(C)c(OC(C)=O)c2c(c1C(C)=O)OC1CC(=O)C(C(C)=O)=C(O)C21C (stereo not given),16,-22%,?,?,-11%,28µM*
SMILES,IL-1B inflam inh,HT1080 IDH1KD tx,TDP1 cell noCPT,TDP1 cell CPT,HT1080NT lethal,ALOX12 inh
COc1ccc(NC(=O)CN2CCN(c3ccccc3F)CC2)cc1,11,3%,-1%,-20%,2%,-1%
CC(=O)c1c(C)[nH]c(C(=O)C(C)Oc2ccc3c(C)cc(=O)oc3c2)c1C (stereo not given),.,.,.,.,.,-9%
CCN(CC)C(=O)Cn1cc(SCC(=O)Nc2ccccc2F)c2ccccc21,.,.,26µM*,?,.,-17%
Cn1c(=O)c2c(ncn2CC(=O)NC2CCCC2)n(C)c1=O,.,.,.,.,.,-12%
CSc1ccccc1C(=O)Nc1cccc([N+](=O)[O-])c1C,13,4%,-3%,-10%,?,2%
COCc1ccc(CN2CCCC(CCC(=O)NCc3cccc(OC)c3)C2)o1 (stereo not given),1,0%,-7%,3%,0%,7%
COC(=O)c1[nH]c2ccccc2c1NC(=O)CN1CCN(C/C=C/c2ccccc2)CC1,-76*,?,?,26µM*,?,-26%
Cc1nn(C)cc1CN(C)Cc1cn(C)nc1-c1ccc(C2CCCCC2)cc1,.,.,.,.,.,35%
O=C(NCc1ccco1)c1sc(=S)n2c1[nH]c(=O)c1ccccc12,-59*,?,?,-21%,-26%,16µM*
CCC(=O)N/C(N)=N/c1nc(C)c2cc(OC)ccc2n1,-66*,?,12µM*,13µM*,7%[9.24 µM],?
CC(C)Sc1nnc2n(CCc3ccccc3)c(=O)c3c4c(sc3n12)COC(C)(C)C4,9,17%,21µM*,23µM*,7%,.
Cc1cccc(NS(=O)(=O)c2c(C(=O)N3CCCC3)c(C)n(C)c2C)c1C,.,.,.,.,.,-18%
NC(c1ccccc1)c1nnc2n1CCN(C(=O)N1CCCC1)C2 (stereo not given),.,.,.,.,.,7.9µM*
COc1ccc2cc1Oc1ccc(cc1)C[C@H]1c3c(cc4c(c3Oc3cc5c(cc3OC)CCN(C)[C@@H]5C2)OCO4)CCN1C,?,21µM*,5.8µM*,6.5µM*,16µM*,85%
CCOc1ccc(Cl)cc1/C=C1/C(=O)ON=C1C,-14,7%,?,?,25%,?
COc1ccc(-c2noc([C@@H]3O[C@H](CO)[C@H](O)[C@H](O)[C@H]3O)n2)cc1OC,18,4%,15%,13%,25%,1%
Cc1ccc(-n2ncc(C(=O)N3CCN(c4ccccc4F)CC3)c2C2CCN(C(=O)OC(C)(C)C)CC2)cc1C,.,.,-19%,?,.,-16%
CSc1ccccc1NC(=O)C1(C)CCN1C(=O)Cc1ccc(-c2ccccc2)cc1 (stereo not given),0,?,18µM*,?,?,2%

# Compound activity as filed in PubChem BioAssay.
